23 molecules from PubChem BioAssay (NCATS) can be followed below.

Test [1] in a line: NS1 protein of Zika virus - qHTS assay to identify small molecule inhibitors in human HEK 293 cells (AID 1347053). Further: nearly all actives have a fitted effect of over 55% in size. The method in brief:
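Readout was TR-FRET using paired anti-NS1 antibodies after 24 h infection of HEK 293 cells with ZIKV MR766 (MOI = 0.5). Compound preceded virus by 1 h; reduced signal reflects lower NS1 expression.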
For orientation: In qHTS, concentration-response curves come from the screen itself.

A short description of test [2]: qHTS of pediatric cancer cell lines to identify multiple opportunities for drug repurposing: Primary screen for SJ-GBM2 cells (AID 1347091). The method in brief:
(§1)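 Cell viability, CellTiter-Glo luminescence; 500-1,000 cells/well, 8- or 11-point titration, 48 h compound exposure at 37 degrees C, 5% CO2. Controls: DMSO neutral, bortezomib 2.3 µM final as positive.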

A short description of test [3]: qHTS of pediatric cancer cell lines to identify multiple opportunities for drug repurposing: Primary screen for TC32 cells (AID 1347089). Further: nearly all actives have a fitted effect of over 60% in size. The essentials: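 In the primary qHTS, MIPE compounds were tested at 11 concentrations (0.78 nM to 46 µM) and NPC compounds at 8 (0.59 nM to 46 µM) on TC32 cells for 48 h. CellTiter-Glo luminescence gave viability.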
Test [4] in a line: qHTS of pediatric cancer cell lines to identify multiple opportunities for drug repurposing: Primary screen for DAOY cells (AID 1347090). Further: nearly all actives have a fitted effect of over 55% in size. The method in brief:
as §1

A short description of test [5]: qHTS of pediatric cancer cell lines to identify multiple opportunities for drug repurposing: Primary screen for A673 cells (AID 1347092). Further: nearly all actives have a fitted effect of over 45% in size. The essentials: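 48 h compound exposure, A673, 500-1,000 cells/well, 37 degrees C/5% CO2. MIPE: 11-point, 0.78 nM-46 µM; NPC: 8-point, 0.59 nM-46 µM (final). Readout CellTiter-Glo luminescence after 15 min RT.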
Test [6] in a line: qHTS of pediatric cancer cell lines to identify multiple opportunities for drug repurposing: Primary screen for SK-N-MC cells (AID 1347093). The method in brief: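 Metabolically active cells were quantified by ATP-dependent luminescence (CellTiter-Glo, 15 min at room temperature) following 48 h treatment. Cells had been plated at 500-1,000 per well and settled for 5 h beforehand.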

SMILES strings stand for the structures. Results filed as inconclusive are left out. Active and inactive are the calls of the source. The call rests on the fitted dose curve; in most records, active means well fitted curve in the direction sought with a large enough effect; inconclusive means small, poorly fitted or top-dose-only effect, or another doubt; inactive means no such curve, though single readings can be large; an effect the other way counts as inactive or inconclusive.
Potency means the concentration at half of the fitted maximal effect.

As to `COc1ccc(S(=O)(=O)Nc2cc(-c3c(O)ccc4ccccc34)c(O)c3ccccc23)cc1`, the Potency entry in test [1] was “inactive”. Besides, the Potency in test [2] was 18700 nM (active).

Turning to `COc1cc(N2CCC(C(N)=O)CC2)ccc1Nc1nc(N)c(Cl)c(Nc2ccccc2S(=O)(=O)C(C)C)n1`, the Potency in test [3] was 2620 nM (active); in test [4] it was 187 nM (active); in test [5], 1180 nM (active); in test [6], 132 nM (active). Besides, the Potency entry in test [2] was “inactive”.

Take `CNC(=O)c1ccc(Nc2cc(Nc3ccccc3S(=O)(=O)C(C)C)c3cc[nH]c3n2)nc1`: the Potency in test [3] is 2620 nM (active); in test [4], 14800 nM (active); in test [2], 1050 nM (active); in test [5], 2350 nM (active); in test [6], 743 nM (active).

Consider `Cn1cc(-c2cnn3c(N)c(Br)c([C@H]4CCCNC4)nc23)cn1`, for which the Potency is 833 nM (active) in test [1], 235 nM (active) in test [2], 59 nM (active) in test [5] and 93.5 nM (active) in test [6].

With `c1cc(CN2CCCNCCNCCCNCC2)ccc1CN1CCCNCCNCCCNCC1`, the Potency entry in test [3], in test [4], in test [2] and in test [5] was “inactive” throughout.

With `c1ccc2c(Oc3nc(Nc4ccc(N5CCOCC5)cc4)c4ncn(C5CCCCC5)c4n3)cccc2c1`, the Potency entry in test [1] and in test [4] was “inactive” throughout. Also, the Potency in test [6] is 11800 nM (active).

`NC(=O)c1cccc(-c2cccc(OC(=O)NC3CCCCC3)c2)c1`: the Potency entry in test [1], in test [4] and in test [6] was “inactive” in each case.

`Nc1nc(N)c2nc(-c3cccc(O)c3)c(-c3cccc(O)c3)nc2n1`: the Potency in test [3] is 18600 nM (active); in test [4], 7430 nM (active); in test [2], 8330 nM (active); in test [5], 2350 nM (active); in test [6] it was 1480 nM (active).

As for `CC(=O)N[C@@H]1[C@H](O[C@@H]2c3ccc(c(Cl)c3)Oc3cc4cc(c3O[C@H]3O[C@H](CO)[C@@H](O)[C@H](O)[C@H]3NC(=O)CCCCCCCC(C)C)Oc3ccc(cc3Cl)C[C@H]3NC(=O)[C@H](N)c5ccc(O)c(c5)Oc5cc(O)cc(c5)[C@H](NC3=O)C(=O)N[C@H]4C(=O)N[C@H]3C(=O)N[C@@H]2C(=O)N[C@@H](C(=O)O)c2cc(O)cc(O[C@H]4O[C@H](CO)[C@@H](O)[C@H](O)[C@H]4O)c2-c2cc3ccc2O)O[C@H](CO)[C@@H](O)[C@@H]1O`, the Potency entry in test [3], in test [4] and in test [5] was “inactive” in each case.

As to `CCCNS(=O)(=O)Nc1ncnc(OCCOc2ncc(Br)cn2)c1-c1ccc(Br)cc1`, the Potency entry in test [3], in test [4], in test [2] and in test [5] was “inactive” throughout.

Turning to `CC1(C)CC(O)CC(C)(C)N1[O]`, the Potency result in test [1], in test [4] and in test [6] was “inactive” in each case.

As for `CCCCCCCN(CC)CCCC(O)c1ccc(NS(C)(=O)=O)cc1` (centres undefined), the Potency result in test [1], in test [4] and in test [6] was “inactive” throughout.

Consider `COc1ccc2c(c1OC)C(=O)OC2[C@H]1c2c(cc3c(c2OC)OCO3)CCN1C` (some centres undefined), for which the Potency in test [3] is 1040 nM (active); in test [4], 469 nM (active); in test [2], 132 nM (active); in test [5], 74.3 nM (active); in test [6], 83.3 nM (active).

Consider `Cn1cc(C=CC(=O)c2cccc(F)c2)cc1C=CC(=O)NO`, for which the Potency entry in test [1] and in test [2] was “inactive” throughout. Further, the Potency was 9350 nM (active) in test [5] and 2960 nM (active) in test [6].

Turning to `Cn1c(Nc2ccc(C(F)(F)F)cc2)nc2cc(Oc3ccnc(-c4ncc(C(F)(F)F)[nH]4)c3)ccc21`, the Potency in test [3] was 16500 nM (active); in test [4], 18700 nM (active); in test [2] it was 662 nM (active); in test [5] it was 2350 nM (active).

In the case of `CCN(CC)CCNC(=O)c1c(C)[nH]c(C=C2C(=O)Nc3ccc(F)cc32)c1C`, the Potency is 12000 nM (active) in test [3]; 42900 nM (active) in test [4]; 34000 nM (active) in test [2]; 5400 nM (active) in test [5]; 1080 nM (active) in test [6].

As for `O=C(NCc1ccccc1)[C@H](Cc1ccccc1)NC(=O)[C@@H]1O[C@@H]1C(=O)NCCc1ccc(O)cc1`, the Potency result in test [1] is “inactive”. For the same molecule, the Potency was 1180 nM (active) in test [5] and 23500 nM (active) in test [6].

Turning to `C#C[C@]1(O)CC[C@@H]2[C@@H]3CCc4cc(O)ccc4[C@H]3CC[C@@]21C`, the Potency result in test [3] was “inactive”. Moreover, the Potency is 14800 nM (active) in test [4], 18700 nM (active) in test [2], 14800 nM (active) in test [5] and 11800 nM (active) in test [6].

On to `CC(=O)O[C@H]1C[C@@H]2CC[C@H]3[C@H]4C[C@H]([N+]5(C)CCCCC5)[C@@H](OC(C)=O)[C@@]4(C)CC[C@@H]3[C@@]2(C)C[C@H]1N1CCCCC1`, for which the Potency result in test [1] and in test [2] was “inactive” in each case.

For `CC(C)c1cc(C(C)C)c(CC(=O)NS(=O)(=O)Oc2c(C(C)C)cccc2C(C)C)c(C(C)C)c1`, the Potency result in test [1] was “inactive”. For the same molecule, in test [2], the Potency is 11800 nM (active).

Consider `CCCCCCCCc1ccc(CCC(N)(CO)CO)cc1`, for which the values for the Potency in test [1], in test [2] and in test [6] were 9350 nM (active), 14800 nM (active) and 1870 nM (active), respectively.

In the case of `CC(C)(C)c1nc2c3cc[nH]c(=O)c3c3cc(F)ccc3c2[nH]1`, the Potency entry in test [1] was “inactive”. The Potency in test [6] is 1180 nM (active).

For `COc1cc(C)c(Sc2cnc(NC(=O)c3ccc(CNC(C)C(C)(C)C)cc3)s2)cc1C(=O)N1CCN(C(C)=O)CC1` (centres undefined), the Potency in test [3] is 20800 nM (active); in test [4], 18700 nM (active); in test [2], 4690 nM (active); in test [5], 2350 nM (active); in test [6], 2090 nM (active).
